Source: PubChem BioAssay AID686970 (National Center for Advancing Translational Sciences (NCATS), 2013)
In all, about 360,000 compounds went through this assay and about 6,000 (1.7%) were called active. About 8% were inconclusive and are not listed. The call rests on the fitted dose curve; in most records, active means well fitted cell-killing curve with a large enough effect; inconclusive means small, poorly fitted or top-dose-only effect, or effect the other way; inactive means flat fitted curve, though single readings scatter. The list comes from a sample in which actives are over-represented; it also holds similar structures and randomly drawn compounds.

assay: qHTS for induction of synthetic lethality in tumor cells producing 2HG: qHTS for the HT-1080-NT fibrosarcoma cell line; conditions: HT-1080-NT fibrosarcoma viability, CellTiter-Glo ATP luminescence, 48 h; series mostly up to 46.1 µM; activity, negative = less viability: at the top concentration;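 further: NT is the 2HG producing partner of a matched IDH1 knockdown line; nearly all actives have a fitted effect of over 55% in size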;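 on activity, negative = less viability: 0% = DMSO-treated cells and -100% = media-only wells without cells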
Method in brief: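 Compounds were tested in concentration-response format on HT-1080-NT cells for 48 hours at 37 degrees C. Cell viability came from CellTiter-Glo luminescence; curves were classified by r2, response magnitude and activity.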
Potency means the concentration at half of the fitted maximal effect.

Row | Compound | Potency | activity, negative = less viability
1 | CC(C)(C)c1ccc(S(=O)(=O)NC(=O)C2(C)CCN2C(=O)CC2CC2)cc1 (stereo not given) |  | 16.8% (inactive)
2 | Cc1ccc(S(=O)(=O)N(Cc2cccc([N+](=O)[O-])c2)C(=O)N2CCN(C)CC2)cc1 |  | -5.22% (inactive)
3 | CCOC(=O)/C(=N\Nc1cc(Cl)ccc1Cl)N1CCN(C)CC1 | 16.4 µM (active) | 
4 | N#Cc1c(NC(=O)CCCl)sc2c1CCCCC2 | 23.1 µM (active) | 
5 | O=C(Nc1ccc(Cl)c(C(F)(F)F)c1)C1Cc2c(-c3ccccc3Oc3ccccc3)ccnc2O1 (stereo not given) |  | -2.68% (inactive)
6 | CC1(C)CC(N2CCN(C(c3ccccc3)c3ccccc3)CC2)=CC(=[N+]2CCCCC2)C1 | 2.06 µM (active) | 
7 | COc1ccc(S(=O)(=O)N2CCC(C(=O)NCc3ccco3)CC2)cc1C |  | 1.61% (inactive)
8 | COc1cccc(C(O)c2nc3ccccc3n2C)c1 (stereo not given) |  | -2.98% (inactive)
9 | Oc1ccc(-c2onc3ccc(Cl)cc23)cc1 |  | -7.15% (inactive)
10 | COc1cccc(C(O)c2nc(-c3ccc(C)c(C)c3)cs2)c1 (stereo not given) |  | -23.1% (inactive)
11 | Clc1cc(-c2ccc(/C=N/n3cnnc3)o2)ccc1Br |  | 17.7% (inactive)
12 | CCCCCc1c(Cc2ccccc2)ncn1CCc1ccccc1OC | 18.4 µM (active) | 
13 | COc1ccc(CCNS(=O)(=O)c2cccc3cccnc23)cc1OC |  | -4.27% (inactive)
14 | Cc1cc(C)n2c(NCc3ccccc3)c(CC(C)C)nc2n1 |  | -1.83% (inactive)
15 | CN(C)CCOc1ccc(Cl)cc1C(C)(C)C |  | -6.35% (inactive)
16 | CC(C)C[C@H]1CNC(=O)C(=O)N1C[C@@H]1CCCN1C[C@H](Cc1ccccc1)N1C[C@H](CC(C)C)N(CC2CCCCCC2)C(=O)C1=O |  | 23% (inactive)
17 | O=C(CSc1ccccc1)Nc1nnc(/C=C/c2ccccc2)s1 | 23.1 µM (active) | 
18 | Cc1ccc(Cc2c(-c3ccccc3)nc3ccc(Cl)cn23)cc1 |  | -0.274% (inactive)
19 | Cc1ccc(Cn2c(C)c3cnn(CC(=O)NCCN4CCOCC4)c(=O)c3c2C)cc1 |  | 9.01% (inactive)
20 | CCCCNC(=O)C[C@@H]1C[C@@]2(C(=O)OCC)CCC=C2N(Cc2ccco2)C1=O |  | 2.86% (inactive)

Row | Compound | Potency | activity, negative = less viability
21 | COc1ccc(CCNC(=O)/C(C#N)=C2\N=C(NC(=O)c3cccs3)c3ccccc32)cc1 |  | 2.15% (inactive)
22 | COc1ccc(/C=C(\C#N)c2c[nH]c3ccccc23)cc1 | 0.411 µM (active) | 
23 | CCN(Cc1ccncc1)C(=S)Nc1ccccc1C |  | 13.2% (inactive)
24 | CC(C)N1C(=O)c2ccccc2NC(=O)C1C(=O)NCc1cccs1 (stereo not given) |  | 5.09% (inactive)
25 | COc1ccc(/C=C2\CCc3ccccc3C2=O)c(OC)c1OC |  | 2.07% (inactive)
26 | COc1cc(NC(=O)c2[nH]cnc2C(N)=O)cc(C(=O)Nc2cccc(C(F)(F)F)c2)c1 | 18.4 µM (active) | 
27 | COc1cccc(CNC(=O)[C@@H]2CCCN2C(=O)[C@@H]2CCCN2C(=O)c2ccccc2)c1 |  | 10.9% (inactive)
28 | COCCCNC(=O)Cn1cc(/C=C(\C#N)C(=O)N2CCN(c3ccccc3)CC2)c2ccccc21 |  | 0.984% (inactive)
29 | CN(C)CCCOc1ccc(-c2ccc3nccn3c2)cn1 |  | 17.2% (inactive)
30 | CC(NC(=S)Nc1ccccc1)C1COc2ccccc2O1 (stereo not given) |  | -2.44% (inactive)
31 | COC(=O)Cn1c2ccc(C)cc2c2nc(C)sc21 |  | 11% (inactive)
32 | CN(c1ccccc1)S(=O)(=O)c1cc(C(=O)Nc2nc3ccccc3[nH]2)ccc1Cl |  | -2.94% (inactive)
33 | C=CCn1c(CC(=O)Nc2cccc(OC)c2)nnc1SCC(=O)NC1CCCCC1 |  | -3.92% (inactive)
34 | Cc1cc(Br)ccc1NC(=O)CCCOc1cc(=O)n(C)c2ccccc12 |  | -24.6% (inactive)
35 | Nc1nc(NCC2CCCO2)nc(Nc2ccccc2F)c1[N+](=O)[O-] (stereo not given) |  | -0.899% (inactive)
36 | Cc1[nH]n(C)c(=O)c1C(=O)c1c(-c2c(Cl)cccc2Cl)noc1C | 20.6 µM (active) | 
37 | CN(C)CCN1CCN(c2cc(-c3cccc(Cl)c3)nc3ccnn23)CC1 |  | -16.2% (inactive)
38 | CC1=C(C(=O)N(C)C)CC(CC(=O)NCCN2CCOCC2)C(=O)N1Cc1ccccc1 (stereo not given) |  | 13% (inactive)
39 | COC(=O)c1ccc2nc(-c3ccccc3)c(Cc3ccc(OC)cc3C)n2c1 |  | 9.2% (inactive)
40 | COc1ccc2sc(-c3ccc(S(C)(=O)=O)cc3)c(C#Cc3cncn3C)c2c1 | 20.6 µM (active) | 

Row | Compound | Potency | activity, negative = less viability
41 | O=S1(=O)CC(N2CCC(Cc3ccccc3)CC2)CN1Cc1ccccc1 (stereo not given) |  | 2.96% (inactive)
42 | COc1ccc(C(=O)C2CCCN(Cc3ccc4nonc4c3)C2)c(C)c1 (stereo not given) |  | -10.5% (inactive)
43 | Cc1ccc(F)c(S(=O)(=O)NC(=O)C2(C)CCN2C(=O)CCc2cccs2)c1 (stereo not given) |  | 18.9% (inactive)
44 | CCOC(=O)N(C)c1c(CC)nc2c(OCc3ccccc3C(=O)OC)cccn12 |  | -10.3% (inactive)
45 | Cc1ccccc1S(=O)(=O)NC(=O)C1(C)CCN1C(=O)C1(c2ccc(Cl)cc2)CC1 (stereo not given) |  | 0.791% (inactive)
46 | CC(C)(C)CC(=O)Nc1nnc(SCC(=O)NCc2cccs2)s1 |  | -2.03% (inactive)
47 | COc1cccc(C(=O)Nc2ccc3nc4n(c(=O)c3c2)CCCCC4)c1 |  | 0.489% (inactive)
48 | COc1ccc(S(=O)(=O)N(C)C)cc1NC(=O)COC(=O)c1n[nH]c2ccccc12 |  | 4.86% (inactive)
49 | COc1ccc(CCNC(=O)c2c(C)nn(-c3ccccc3)c2Cl)cc1 |  | -8.7% (inactive)
50 | Cc1ccc(SCC(=O)NC(=O)NCc2ccco2)c(C)c1 |  | -4.84% (inactive)
51 | CCOC(=O)C1(C)CCCN(C(=O)c2ccc(F)c(Cl)c2)C1 (stereo not given) |  | -2.76% (inactive)
52 | COC(=O)[C@@]1(Sc2ccc(C)cc2)CC(=O)N(c2cccc(SC)c2)[C@@H]1c1ccccc1 |  | -37.1% (inactive)
53 | O=C(CCc1ccccc1Cl)Nc1ccc(S(=O)(=O)Nc2nccs2)cc1 |  | 7.81% (inactive)
54 | Cc1cc(C(=O)Nc2nnc(C3CC3)s2)c(C)s1 |  | -2.13% [at 9.24 µM] (inactive)
55 | CC(=O)Nc1cc(-c2ccccc2N(C)C)cn2c(-c3ccc(F)c(Cl)c3)cnc12 | 29.1 µM (active) | 
56 | COc1ccc(-c2sc3ccc(OC)cc3c2C#Cc2ccccn2)cc1 |  | -11.5% (inactive)
57 | Cc1ccc(C)c(S(=O)(=O)N2CCN(c3ncnc4sccc34)CC2)c1 | 5.8 µM (active) | 
58 | O=c1c2ccccc2ncn1/N=C/c1ccccc1 |  | 3.2% (inactive)
59 | COc1ccc(S(=O)(=O)N2CCCCC2c2cc(C(=O)NCc3ccc(F)cc3)no2)cc1 (stereo not given) |  | 3.27% (inactive)
60 | COc1cc(C)c(CN2CCN(C(=O)CCC(=O)c3ccc(C)s3)CC2)cc1OC |  | 0.481% (inactive)
